PubChem BioAssay AID1159580 (chemical genetic matrix, 2015)
“And” between values parts separate entries of the source, which are not always exact repeats. Equal entries are not always repeated. In all, about 5,500 compounds went through this assay and about 2,000 (36%) were called active. Not shown: some 18% with an inconclusive outcome. No stated cut-off is given here; in the data, active means normalized growth mostly below about 0.91 (no sharp cut-off); inconclusive means no clear call, values can overlap the other calls; inactive means mostly above about 0.92. This is one part of the list.

Assay: chemical genetic growth profiling, strain panel (AID 1159580);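 further: tested at 20 µM; growth read once vehicle control cultures reached saturation at 30 °C; 1 = growth at the plate median or of vehicle wells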
Conditions: S. cerevisiae deletion strains, growth OD

Measured: normalized growth

CC(C)c1nc(N(C)S(C)(=O)=O)nc(-c2ccc(F)cc2)c1/C=C/[C@@H](O)C[C@@H](O)CC(=O)O
1 (inactive) and 0.0994 (active): locus YHR030C, strain SLT2, stronger effect = lower value
inactive: locus YAL013W, strain DEP1, stronger effect = lower value 0.988 | locus YAL026C, strain drs2, stronger effect = lower value 0.98 | locus YAL030W, strain snc1, stronger effect = lower value 0.998 | locus YBL061C, strain skt5, stronger effect = lower value 1.02 | locus YBR009C, strain hhf1, stronger effect = lower value 0.998 | locus YBR021W, strain FUR4, stronger effect = lower value 0.96 | locus YBR023C, strain chs3, stronger effect = lower value 1.02 | locus YBR171W, strain sec66, stronger effect = lower value 1.01 | locus YBR229C, strain ROT2, stronger effect = lower value 1.01 | locus YBR231C, strain swc5, stronger effect = lower value 0.922 | locus YBR279W, strain paf1, stronger effect = lower value 0.99 | locus YCL011C, strain gbp2, stronger effect = lower value 1.01 | locus YCL016C, strain dcc1, stronger effect = lower value 0.998 | locus YCL029C, strain bik1, stronger effect = lower value 1.01 | locus YCL069W, strain vba3, stronger effect = lower value 1.02 | locus YCR088W, strain abp1, stronger effect = lower value 1.03 | locus YDL005C, strain med2, stronger effect = lower value 1.02 | locus YDL035C, strain GPR1, stronger effect = lower value 1 | locus YDL040C, strain nat1, stronger effect = lower value 1.01 | locus YDL074C, strain BRE1, stronger effect = lower value 0.995 | locus YDL101C, strain DUN1, stronger effect = lower value 0.996 | locus YDL134C, strain PPH21, stronger effect = lower value 0.995 | locus YDL185W, strain tfp1, stronger effect = lower value 0.928 | locus YDL192W, strain arf1, stronger effect = lower value 1 | locus YDR001C, strain nth1, stronger effect = lower value 1.03 | locus YDR069C, strain doa4, stronger effect = lower value 0.971 | locus YDR101C, strain arx1, stronger effect = lower value 0.999 | locus YDR150W, strain NUM1, stronger effect = lower value 1.01 | locus YDR159W, strain sac3, stronger effect = lower value 0.998 | locus YDR162C, strain NBP2, stronger effect = lower value 0.961 | locus YDR195W, strain ref2 1.09 | locus YDR297W, strain sur2, stronger effect = lower value 0.977 | locus YDR318W, strain mcm21, stronger effect = lower value 1.01 | locus YDR334W, strain swr1, stronger effect = lower value 0.982 | locus YDR335W, strain msn5, stronger effect = lower value 1.02 | locus YDR388W, stronger effect = lower value 1.01 | locus YDR392W, strain spt3, stronger effect = lower value 1.02 | locus YDR502C, strain sam2, stronger effect = lower value 1 | locus YEL003W, strain gim4, stronger effect = lower value 1.02 | locus YEL037C, strain rad23, stronger effect = lower value 1.01 | locus YEL061C, strain CIN8 (second series), stronger effect = lower value 1.02 | locus YEL061C, strain CIN8, stronger effect = lower value 0.998 | locus YER015W, strain faa2, stronger effect = lower value 0.99 | locus YER016W, strain bim1, stronger effect = lower value 1.01 | locus YER110C, stronger effect = lower value 0.999 | locus YER111C, strain swi4, stronger effect = lower value 1.02 | locus YER155C, strain BEM2 (second series), stronger effect = lower value 1.02 | locus YER155C, strain BEM2, stronger effect = lower value 0.99 | locus YER167W, strain BCK2, stronger effect = lower value 1 | locus YFR010W, strain ubp6, stronger effect = lower value 0.995 | locus YGL078C, strain dbp3, stronger effect = lower value 0.997 | locus YGL086W, strain mad1, stronger effect = lower value 1.01 | locus YGL167C, strain pmr1, stronger effect = lower value 1.01 | locus YGL173C, strain kem1, stronger effect = lower value 1 | locus YGL227W, strain vid30, stronger effect = lower value 1.02 | locus YGL240W, strain doc1, stronger effect = lower value 1.03 | locus YGL248W, strain PDE1, stronger effect = lower value 0.993 | locus YGL253W, strain hxk2, stronger effect = lower value 1.01 | locus YGR078C, strain PAC10, stronger effect = lower value 1.01 | locus YGR135W, strain pre9, stronger effect = lower value 0.987 | locus YGR229C, strain SMI1, stronger effect = lower value 1.01 | locus YGR252W, strain gcn5, stronger effect = lower value 1.04 | locus YHR013C, strain ard1, stronger effect = lower value 0.972 | locus YHR027C, strain rpn1, stronger effect = lower value 1.01 | locus YHR079C, strain IRE1 (second series), stronger effect = lower value 1 | locus YHR094C, strain hxt1, stronger effect = lower value 1.01 | locus YHR129C, strain ARP1, stronger effect = lower value 0.99 | locus YHR142W, strain chs7, stronger effect = lower value 1.02 | locus YHR200W, strain rpn10, stronger effect = lower value 1 | locus YIL066C, strain RNR3, stronger effect = lower value 1.02 | locus YIL073C, strain SPO22, stronger effect = lower value 1 | locus YIL125W, strain kgd1, stronger effect = lower value 1.02 | locus YIR030C, strain dcg1, stronger effect = lower value 1.01 | locus YJL092W, strain hpr5, stronger effect = lower value 1.03 | locus YJL095W, strain BCK1 (second series), stronger effect = lower value 0.986 | locus YJL115W, strain asf1, stronger effect = lower value 1 | locus YJL129C, strain trk1, stronger effect = lower value 1.08 | locus YJL134W, strain LCB3, stronger effect = lower value 1 | locus YJL154C, strain vps35, stronger effect = lower value 1.01 | locus YJL164C, strain tpk1, stronger effect = lower value 1 | locus YJL166W, strain qcr8, stronger effect = lower value 0.994 | locus YJL168C, strain set2, stronger effect = lower value 1.01 | locus YJL187C, strain SWE1 (second series), stronger effect = lower value 1 | locus YJL187C, strain SWE1, stronger effect = lower value 0.998 | locus YJR043C, strain POL32, stronger effect = lower value 0.997
active: locus YAL021C, strain ccr4, stronger effect = lower value 0.839 | locus YDR137W, strain rgp1, stronger effect = lower value 1.34 [resistant] | locus YHR079C, strain IRE1, stronger effect = lower value 0.127 | locus YJR066W, strain TOR1, stronger effect = lower value 0.00783
0.996 (inactive) and 0.12 (active): locus YJL095W, strain BCK1, stronger effect = lower value
